Experimental data as given in PubChem BioAssay (NCATS).
Inconclusive results are not listed. A number with no mark means an inactive call. Active and inactive are the calls of the source. Calls follow the shape of the dose curve; as a rule, active = well fitted inhibition curve with a large enough effect; inconclusive = small, poorly fitted or top-dose-only effect; inactive = flat fitted curve, though single readings scatter.

These molecules were tested against Phospholipid hydroperoxide glutathione peroxidase GPX4 (Homo sapiens) (UniProt P36969) (assay: Primary qHTS Assay for Inhibitors of Recombinant Selenoprotein Glutathione Peroxidase 4 (GPX4) (AID 1845192; also: nearly all actives have a fitted effect of over 65% in size)). Conditions: recombinant GPX4, GR-coupled NADPH fluorescence, 15 min; series mostly up to 50 µM; activity change, negative = inhibition: at the top concentration.
From the text: Assay Provider: Elias S.J. Arner MD PhD.
Department of Medical Biochemistry and Biophysics
Karolinska Institutet, Solna, Stockholm, Sweden
Selenoprotein glutathione peroxidases (GPX), like the ubiquitously expressed GPX1 and the ferroptosis modulator GPX4, enact their antioxidant activities by reducing hydroperoxides using glutathione. […] GPX1 and GPX4 inhibitors have thus shown promise as anti-cancer agents. Existing inhibitors are often promiscuous, or modulate GPX activity only indirectly, so novel direct inhibitors identified through screening against GPX1 and GPX4 could be valuable. Here, we developed optimized glutathione reductase (GR)-coupled GPX assays for the biochemical high-throughput screen (HTS) of almost 12,000 compounds with known mechanisms of action. Initial hits were triaged using a GR counter-screen, assessed for isoform specificity using a separate GPX2 assay, and were assessed for general selenocysteine-targeting activity using a thioredoxin reductase (TXNRD1) assay. With this suite of assays, we identified novel GPX1/GPX2- and GPX4-specific inhibitors and can here present a validated pipeline for future discovery research for selenoprotein-targeting agents.
SEQUENCE No. (e.g., 1, 2, 3, etc.); […] (e.g., Cells, Incubation, Reagent, etc.); VALUE; DESCRIPTION.
1; Reagent 1; 3 uL; 333.33 nM GPx4 enzyme or no enzyme control in 1536-well, black, solid Greiner assay plate.
2; Compound; 25 nL; Kalypsis pin tool (Wako USA) equipped with a 1536-well pin head.
3; Incubation; 30 min; room temperature.
4; Reagent 2; 1 uL; 500 nM GR, 5 mM GSH, 2.5 mM NADPH solution
5; Reagent 3; 1 uL; 2.5 mM CHP in 50% EtOH.
6; Detection; Fluorescence; ViewLux microplate reader, excitation 340 nm and emission 450 nm.
7; Incubation; 15 min; room temperature.
8; Detection; Fluorescence; ViewLux microplate reader, excitation 340 nm and emission 450 nm.
NOTES (numbers refer to Sequence numbers above)
1. 3 µL of 333.33 nM GPX4 and 0.016% BSA in assay buffer (50 mM Tris-HCl, 2 mM EDTA (pH 7.5), 150 mM NaCl) was added to columns 3-48 of 1536-well plates using a BioRAPTR Flying Reagent Dispenser (Let's Go Robotics (LGR), Carlsbad, CA). A no-enzyme control (0.01% BSA in TES assay buffer) was added to columns 1-2.
2. 25 nL, library and DMSO controls were added to each well with a pin tool (Kalypsys).
3. The assay plates were incubated for 30 minutes at room temperature.
4. 1 µL of master mix (500 nM glutathione reductase (GR), 5 mM reduced glutathione (GSH), 2.5 mM NADPH in assay buffer) was added.
5. 1 µL of cumene hydroperoxide (CHP) ([2.5 mM] in 50% EtOH) was then added within 5 minutes to initiate the reaction. Final concentrations were: 200 nM GPX4, 1 mM GSH, 0.5 mM CHP, 0.5 mM NADPH, 100 nM GR, 0.01% BSA.
6. Initial fluorescence readout (t=0) at 340/450 nm was measured using a ViewLux multimodal detector (PerkinElmer, Waltham, MA).
8. Endpoint fluorescence readout (t=15) at 340/450 nm was measured 15 min after room temperature incubation.

Phospholipid hydroperoxide glutathione peroxidase GPX4 (Homo sapiens), sequence (P36969 whole entry, looked up): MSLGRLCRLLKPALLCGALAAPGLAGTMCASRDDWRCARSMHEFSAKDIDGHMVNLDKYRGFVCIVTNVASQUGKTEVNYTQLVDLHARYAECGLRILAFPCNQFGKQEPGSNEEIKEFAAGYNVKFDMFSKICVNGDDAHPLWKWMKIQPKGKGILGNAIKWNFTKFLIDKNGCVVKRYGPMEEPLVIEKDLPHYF

SMILES	activity change, negative = inhibition	outcome
O=C1Nc2ccc(I)cc2/C1=C/c1cc(Br)c(O)c(Br)c1	-3.9%	–
O=C(O)c1ccccc1Nc1cccc(OCc2ccc3ccccc3n2)c1	1.69%	–
NCC(O)c1ccc(O)c(O)c1 (stereo not given)	1.61%	–
O=C(O)c1cc(=O)cc(C(=O)O)[nH]1	–	inactive
O=[N+]([O-])c1cccc2c(Br)[nH]nc12	–	inactive
NC(N)=NC(N)=Nc1cccc(Cl)c1	-15.5%	–
CNCCc1cnc(CCC(c2ccccc2)c2ccccc2)[nH]1	2.23%	–
c1ccc2c(c1)CCC[C@H]2Nc1nc2ccccc2[nH]1	4.32%	–
CC(C)(CO)Cc1cc(C(C)(C)C)c(O)c(C(C)(C)C)c1	0.884%	–
CC(C)C[C@H](NC(=O)[C@H](O)[C@H](N)Cc1ccccc1)C(=O)O	–	inactive
CN(C)C(=O)/N=N/C(=O)N(C)C	–	inactive
O=c1ccn([C@@H]2O[C@H](COP(=O)(O)OP(=O)(O)O)[C@@H](O)[C@H]2O)c(=O)[nH]1	-13.3%	–
COc1ccc(CCn2nnnc2C2(c3ccc(C)cc3)CC2)cc1	-17.8%	–
CC(=O)O[C@H]1CC2(C)[C@@H](C[C@@H](O)[C@H]3[C@@]4(C)CC[C@@H](O)[C@@H](C)[C@@H]4CC[C@@]32C)C1=C(CCC=C(C)C)C(=O)O (stereo not given in full)	–	inactive
c1ccc(C(NCc2cccnc2)(c2ccccc2)c2ccccc2)cc1	-11.5%	–
NC1CCN(O)C1=O (stereo not given)	–	inactive
COCc1nc2c([nH]1)c(=O)n(C)c(=O)n2CC(C)C	0.858%	–
CN1CCCC1CCOC(C)(c1ccccc1)c1ccc(Cl)cc1 (stereo not given)	-16.9%	–
Cc1nc2n(c(=O)c1CCN1CCC(c3noc4cc(F)ccc34)CC1)CCCC2O (stereo not given)	-12.6%	–
S=C(S)N1CCCC1	–	inactive

SMILES	activity change, negative = inhibition	outcome
C[N+](C)(C)CC=O	-14.9%	–
c1ccc(C(NCCNC(c2ccccc2)c2ccccc2)c2ccccc2)cc1	–	inactive
O=c1[nH]c2cc(Cl)ccc2c(O)c1-c1ccc(Oc2ccccc2)cc1	-13.2%	–
Nc1ncnc2c1nc(Sc1ccc(Cl)cc1)n2[C@H]1OC2COP(=O)(O)O[C@@H]2C1O (stereo not given in full)	-12.2%	–
CC(C)NC[C@H](O)COc1cccc2ccccc12	–	inactive
Oc1ccc(/C=C/c2ccc(/C=C/c3ccc(O)cc3)c(Br)c2)cc1	–	inactive
C#CCn1c(=O)c2c(ncn2C)n(C)c1=O	-6.29%	–
Cc1nc2c(OCc3ccccc3)cccn2c1CC#N	3.17%	–
COc1ccccc1N1CCN(CCCCNC(=O)c2ccc3ccccc3c2)CC1	-4.83%	–
NC(=O)CNCCC(c1ccccc1)c1ccccc1	-0.671%	–
CCCCCCCCCC[Si](C)(C)CCC(=O)NC(Cc1ccc(C)cc1)c1ccccc1 (stereo not given)	–	inactive
O=c1onc2n1-c1cc(Br)ccc1OC2	–	inactive
CC(C)NC[C@H](O)COc1ccc(CC(N)=O)cc1	–	inactive
COc1cc(/C=C(\C#N)C(=O)Nc2nnc(C(F)(F)F)s2)ccc1OCc1ccc(C(F)(F)F)cc1C(F)(F)F	–	inactive
Cc1ccccc1/C=C/C1=NCCN1	3.82%	–
CCCCOC(=O)NS(=O)(=O)c1sc(CC(C)C)cc1-c1ccc(Cn2c(CC)nc3c(C)cc(C)nc32)cc1	–	inactive
COc1ccc2c(c1)c(CC(=O)O)c(C)n2C(=O)c1ccccc1	-3.84%	–
C[C@H](O)C(=O)C1=Nc2c(nc(N)[nH]c2=O)NC1	-31.1%	–
CCCCCC[C@@H]([C@@H](C)O)n1cnc2c(N)ncnc21	-3.12%	–
N=C(N)c1ccc(OCCCCCOc2ccc(C(=N)N)cc2)cc1 (tested in a mixture with another compound)	–	inactive
